Our source for the growth values is PubChem BioAssay (NCI).

Compounds without any hit were thinned out: in the full panel of roughly 83,000, 20% have a hit.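 In brief: 96-well plates, 48 h treatment, single concentration, percent growth endpoint.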 Values without a mark were called inactive. Activity calls are given as the source filed them.

The experiment has as its system NCI-H322M lung. As to the kind of experiment: NCI-60 one-dose screen, 48 h (100 = growth as untreated, 0 = no growth, -100 = all killed). Conditions: 10 µM unless noted. The protocol:
Growth inhibition of the NCI-H322M human Non-Small Cell Lung tumor cell line is measured as a screen for anti-cancer activity. Cells are grown in 96 well plates and exposed to the test compound for 48 hours. Compounds are tested at a single concentration, which is 10^-5 M for most compounds. The reported endpoint is percent growth (GI% or GIPRCNT), where numbers from 0 - 100% represent growth inhibition, and numbers from -100% - 0 represent cell death. For example, a value of 40 represents 60% growth inhibition. A value of 0 means no net growth occurred over the course of the experiment. A value of -40 indicates 40% of cells at the beginning of the experiment died by the end of the experiment. A value of -100 means all cells are dead at the end of the experiment.
NCI-60 Human Tumor Cell Lines Screen was performed using the standard one-dose NCI protocol, which is described in more detail at https://dtp.cancer.gov/discovery_development/nci-60/default.htm.
Compounds with GIPRCNT values below 10 were considered active. Activity score was based on GIPRCNT using the following formula: […]
Score is 0 for GIPRCNT values of 100 or above, 50 for GIPRCNT values of 0, and 100 for GIPRCNT values of -100.
As for `Oc1ccc(Cl)cc1Cc1cc(Cl)ccc1O`, the growth was 79.6%. The value for `O=C(c1ccccc1)c1cc2ccccc2oc1=O` was 97.7%; that for `O=C1C=CC(=O)N1c1cc(Cl)c(Cl)cc1Cl` was 90.6%. With `Cc1nc([N+](=O)[O-])c(Sc2nncc(-c3ccccc3)n2)n1C`, the growth was 92.1%. Consider `CCN(CC)CC(O)c1cc(-c2ccc(Cl)cc2)nc2cc(Cl)ccc12` (stereo not given), for which the growth was 79.2%. As to `CN=C(N)N/N=C(\c1ccccc1)c1ccc(Br)cc1`, the growth was 0.506% (active). As for `CCOC(=O)C1(C)CCCC1N` (stereo not given), the growth was 101%.

Turning to `COc1c(C)c2c(c(O)c1C/C=C(\C)CCC(=O)O)C(=O)OC2`, the growth was 38.3%. As for `Oc1ccc(Nc2ccc3ccccc3c2)cc1`, the growth was 33.9%. For the molecule `Cc1cc(N/N=C/c2ccccn2)nc2ccccc12`, the growth is 7.17% (active). As to `CCCCCCCCc1cc(Cl)c(O)c(Cl)c1`, the growth is 121%. Regarding `O=C(Cc1ccccc1)C(F)(F)F`, the growth was 94.2%. For `CCOC(=O)C1=NN(c2ccccc2)C(=O)/C1=C\N1C(=O)/C(=C/c2cccc(O)c2)SC1=S`, the growth was 98.9%.

For `COC(=O)C(=[N+]=[N-])C(=O)c1ccc([N+](=O)[O-])o1`, the growth is 103%. For the molecule `Oc1cc(Cl)ccc1Cc1ccc(Cl)cc1O`, the growth was 97%. Next, `COc1cc([C@@H]2c3cc4c(cc3[C@H](OC3OC5COC(c6ccccc6)OC5C(O)C3O)[C@H]3COC(=O)[C@H]23)OCO4)cc(OC)c1OC` (stereo not given in full): 44.2%; `O/N=C1\c2ccccc2-c2ccc(F)cc21`: 92.5%; `CCCCCCCCCCCC[n+]1ccc2ccccc2c1`: 17%. For the molecule `Cc1ccc(NC2=CC(=O)C(=O)c3ccccc32)cc1`, the growth is -12.5% (active). Consider `CCCCCCCCCCCCCCCCSC(=NCC)NCC`, for which the growth is 17.4%. Next, `CC(C)N=C(N)/N=C(\N)Nc1ccc2ccc3ccccc3c2c1`: -89.9% (active); `O=[N+]([O-])/C(=C/c1ccccc1)c1ccccc1`: 106%; `CCCCC(C=O)(C=C=C(C)C)CC` (stereo not given): 101%.

Consider `O=C(O)c1cccc2cccc(-c3c4ccc(=O)c(O)c-4oc4c(O)c(O)ccc34)c12`, for which the growth is 97.2%.

As to `CCCCN(CCCC)CCCCCCCCCCO`, the growth was 95.1%. Next, `C/C(=N/NC(N)=S)c1ccc(C)cc1`: 106%; `CN(C)c1ccc(/C=C/c2cc[n+](C)c(/C=C/c3ccc(N(C)C)cc3)c2)cc1`: -9.9% (active). In the case of `NC(=S)N/N=C/c1ncccc1O`, the growth is 40.2%. Turning to `CCOc1ccc2c(c1)/C(=C\C=C\C1CC(C)C3CC(OCC)CCC3N1CC)CC(C)N2CC` (stereo not given), the growth is 4.18% (active). In the case of `O=C1C=CC(=O)N1c1ccc(O)cc1`, the growth is 105%. On to `O=C(NOC(=O)c1ccccc1)c1ccccc1`, for which the growth is 119%. Regarding `CCCCCCCCC(=O)OCCCC(CCC(CCC1CCCO1)OC(=O)CCCCCCCC)OC(=O)CCCCCCCC` (stereo not given), the growth was 102%.

For `Cc1nnc(N/N=C/c2ccc([N+](=O)[O-])o2)[nH]c1=O`, the growth was 16.6%. Turning to `O=C1/C(=C/c2ccccc2)CCC/C1=C\c1ccccc1`, the growth is 94.9%. In the case of `CN1CCC(c2ccccc2)(c2ccccc2)C(=O)C1`, the growth was 87.6%. On to `CCCCCCCCCCCCCCCC[N+]1(C)CCCC1c1cccnc1` (stereo not given), for which the growth was 88.7%. Regarding `COC(=O)Nc1nc2ccc(C3(c4ccc(F)cc4)OCCO3)cc2[nH]1`, the growth was 51.7%.

In the case of `Cc1ccc2cccc(OC(=O)Nc3cccc(C(F)(F)F)c3)c2n1`, the growth was 88.7%. Next, `COc1cc(NCc2ccc3nc(N)nc(N)c3c2C)cc(OC)c1OC` (tested in a mixture with another compound): 51.9%.

For `Cc1cccc2c(N)c3ccccc3nc12`, the growth was -2.56% (active).
